Shown are actives, neighbours in structure and some others; about 19% of the full set was active somewhere.
HT1080 IDH1KD tx – toxicity to HT-1080 IDH1 knockdown cells (counter line) | Potency, µM (highest dose often 46.1 µM), for inactives: top-dose activity, negative = toxicity, usual class: cytotoxic | 360,000 tested, 2% active | HT-1080 IDH1 knockdown viability, ATP luminescence, 48 h;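 also: 0% = DMSO wells and -100% = cell-free medium wells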
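In this qHTS, HT-1080 cells depleted of IDH1 are exposed for 48 h at 37 °C to compound titrations. Toxicity is scored from CellTiter-Glo luminescence, with DMSO as full viability and medium alone as none.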
KB-V1 cytotox – kills drug-selected multidrug resistant KB-V1 cells; KB-V1 MDR cells viability, CellTiter-Glo, 72 h; Potency, µM (titrated, usually from 46.1 µM), hits mostly cytotoxic; 400,000 tested, 3.4% active; AID 1347076; also: nearly all actives have a fitted effect of over 60% in size
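Drug-selected KB-V1 cells, grown in DMEM lacking phenol red with 10% FBS, receive compound titrations; after three days at 37 degrees C, surviving cell ATP is quantified by CellTiter-Glo luminescence and responses normalized and curve-fitted.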
DT40 TDP1 no CPT – qHTS for Inhibitors of human tyrosyl-DNA phosphodiesterase 1 (TDP1): qHTS in cells in absence of CPT | DT40 Tdp1-/- hTDP1 cells, no CPT, ATP luminescence, 48 h | Potency, µM (top dose mostly 46.2 µM), without a hit: at the highest dose activity change, negative = growth inhibition, actives largely listed as inhibitors | 420,000 tested, 15% active; also: nearly all actives have a fitted effect of over 55% in size
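Stably hTDP1-transfected Tdp1-null chicken DT40 cells were treated with library compounds minus camptothecin and grown for at least 48 hr at 37 °C, after which cellular ATP was quantified by luminescence.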
HT1080-NT tox – kills 2HG-producing HT-1080-NT fibrosarcoma cells. HT-1080-NT fibrosarcoma viability, CellTiter-Glo ATP luminescence, 48 h. Potency, µM (series often up to 46.1 µM), for inactives: at the top dose activity, negative = less viability, actives largely listed as cytotoxic. 360,000 tested, 1.6% active;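 also: NT is the 2HG producing partner of a matched IDH1 knockdown line; 0% = DMSO-treated cells and -100% = media-only wells without cells; nearly all actives have a fitted effect of over 55% in size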
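HT-1080-NT fibrosarcoma cells (2HG-overproducing), 750 cells/well in RPMI with 5% FBS, dosed after 2 h and incubated 48 h at 37C. CellTiter-Glo luminescence normalized to DMSO and no-cell wells; concentration-response curves fitted and classed.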
KB-3-1 cytotox – KB-3-1 parental cell cytotoxicity. Potency, µM (series often up to 46.1 µM), usual class: cytotoxic. KB-3-1 viability, CellTiter-Glo ATP luminescence, 72 h. 400,000 tested, 1.4% active; also: nearly all actives have a fitted effect of over 60% in size
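KB-3-1 cells, DMEM (no phenol red) + 10% FBS; compound by pin transfer, 72 h, 37 °C. Readout: CellTiter-Glo luminescence after 10 min. Data normalized, curve-fitted.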
DT40 TDP1 CPT – DT40-hTDP1 cell growth loss with CPT; chicken DT40 Tdp1-/-;hTDP1 cells + 20 nM CPT, ATP luminescence, 48 h; Potency, µM (doses to about 46.2 µM), without a hit: at the top dose activity change, negative = growth inhibition, most hits filed as inhibitors; 420,000 tested, 12% active; AID 686979; also: nearly all actives have a fitted effect of over 55% in size
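Chicken DT40 Tdp1-/- cells stably complemented with human TDP1 were seeded at 400 cells/well in medium containing 20 nM camptothecin, exposed to pin-transferred compounds, and grown at 37 °C for at least 48 hr. Viability was read as ATP luminescence.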
* marks the source's active call; other numbers are inactive results; i = inactive; ? = inconclusive; nt = no result shown; [ ] = remark or other dose. Calls follow the shape of the dose curve; as a rule, active = well fitted curve in the direction sought with a large enough effect; inconclusive = small, poorly fitted or top-dose-only effect, or another doubt; inactive = no such curve, though single readings can be large; an effect the other way counts as inactive or inconclusive. Unless noted, % is scaled to controls: 0 for no effect and ±100 for the full control effect; potency is read from the fitted curve at half-maximal effect.

SMILES | HT1080 IDH1KD tx | KB-V1 cytotox | DT40 TDP1 no CPT | HT1080-NT tox | KB-3-1 cytotox | DT40 TDP1 CPT
Cn1c(CNC(=O)c2ccccc2)nnc1SCC(=O)Nc1nccs1 | 8% | i | ? | 7% | i | 15µM*
COc1ccc(Cl)cc1NC(=O)CSc1cn(CC(=O)N2CCCC2)c2ccccc12 | nt | nt | 3.3µM* | nt | nt | 12µM*
Cc1ccc(S(=O)(=O)N2CCC(C(=O)OCC(=O)N(C)C3CCS(=O)(=O)C3)CC2)cc1C (configuration not stated) | 9% | ? | -22% | 9% | i | -3%
CCOC(=O)c1c(C)[nH]c(C(=O)CN2C(=O)NC(C)(C)C2=O)c1C | 10% | i | -2% | 3% | i | 4%
COc1ccc(C2CC(c3ccccc3)=NN2S(=O)(=O)c2ccccc2)cc1 (configuration not stated) | -7% | i | 4.6µM* | -4% | i | 7.3µM*
O=c1[nH]c(SCc2cccc(F)c2)nc2c1CCCC2 | 1% | 15µM* | ? | -2% | i | ?
O=C(Nc1ccc(Cl)c(S(=O)(=O)N2CCCCC2)c1)c1cccnc1 | -12% | i | ? | -12% | i | 18µM*
COc1ccccc1-c1ccnc(-n2ncc(C(=O)NCCc3ccccn3)c2C)n1 | nt | nt | ? | nt | nt | -2%[9.04 µM]
O=C(Nc1nc(-c2ccc(Cl)cc2)cs1)C1CCCO1 (configuration not stated) | -10% | i | 23µM* | -1% | i | ?
Cc1cc(C(=O)N/N=C/c2ccc([N+](=O)[O-])s2)n[nH]1 | -19% | i | 5.2µM* | -7% | ? | 5.8µM*
Cc1c(OCC(=O)C(C)(C)C)ccc2c3c(c(=O)oc12)CCCC3 | 12% | i | 16µM* | 9% | i | ?
COc1cccc(C(C)(O)c2nc(-c3ccc(F)c(Cl)c3)cs2)c1 (configuration not stated) | -28% | i | ? | ? | i | ?
CC1(C)Cc2ccccc2C2=NNC(=O)C2=N1 | 7.3µM* | ? | 10µM* | 23µM* | ? | 16µM*
COc1ccc(/C=N\NC(=O)c2ccccc2Br)cc1COc1c(F)c(F)cc(F)c1F | ? | nt | 16µM* | -17% | nt | ?
CS(=O)(=O)c1ccc2nc(NC(=O)Nc3cccc(Cl)c3)sc2c1 | 11µM* | ? | 23µM* | ? | i | 16µM*
O=C(CCN1C(=O)C2CCCCC2C1=O)Nc1nc(-c2ccc(F)c(F)c2)cs1 (configuration not stated) | -8% | i | 18µM* | -12% | i | ?
CCOC(=O)N1CCC(N(CCOC)C(=O)Nc2ccc(Cl)cc2)CC1 | 16% | ? | 15µM* | 13% | i | ?
Cc1cc(Nc2nc3ccccc3nc2Cl)n(-c2ccc([N+](=O)[O-])cc2)n1 | -5%[9.24 µM] | ? | 13µM* | ? | i | 18µM*
CCOc1ccc(NC(=O)CN(C)C(=O)c2c(C)nn(Cc3ccccc3Cl)c2C)cc1OCC | -3% | i | -1% | 8% | i | -20%
CC(C)OC(=O)c1c(-c2ccc(C(C)C)cc2)csc1NC(=O)C1CCCO1 (configuration not stated) | 0% | ? | 15µM* | -1% | ? | ?
COc1cc(/C=C2/SC(=S)N(Cc3ccccc3)C2=O)cc(Cl)c1O | 1% | i | 13µM* | -10% | ? | 16µM*
COc1ccc2nc(NC(C)=O)sc2c1 | 4% | i | ? | 2% | i | ?
CCOc1ccc(S(=O)(=O)Nc2cccc(-c3ccc(N4CCCCCC4)nn3)c2)cc1 | 0% | i | ? | -17% | i | ?
Cc1ccc(C)c(OCCCCn2cnc3ccccc3c2=O)c1 | ? | i | ? | 2% | i | ?
CCC(=O)N1CCC2(CC1)Oc1ccc(F)cc1C(=O)C21CC(c2ccc(Cl)cc2)=NO1 (configuration not stated) | -3% | i | 26µM* | -5% | ? | ?
SMILES | HT1080 IDH1KD tx | KB-V1 cytotox | DT40 TDP1 no CPT | HT1080-NT tox | KB-3-1 cytotox | DT40 TDP1 CPT
CCCCn1c(N)c(N(CC(C)C)C(=O)c2oc3ccc(Br)cc3c2C)c(=O)[nH]c1=O | -12% | i | -29% | -15% | i | -17%
CCN(CC)S(=O)(=O)c1cc(NC(=O)C(C)N2CCN(Cc3ccc4c(c3)OCO4)CC2)ccc1C (configuration not stated) | -11% | 2.9µM* | 5.2µM* | -4% | 13µM* | 7.3µM*
CC(C)(C)OC(=O)NCCCC[C@H](NC(=O)c1nc[nH]c1C(=O)NC(c1ccccc1)c1ccccc1)C(=O)OC(C)(C)C | ? | i | ? | ? | ? | 15µM*
O=C(CN1C(=O)/C(=C/c2cccc(Cl)c2)SC1=S)NC1C=CS(=O)(=O)C1 (configuration not stated) | 0% | i | 16µM* | -11% | i | ?
Cc1ccc(CNC(=O)C(=O)NCCC2CCCCN2S(=O)(=O)c2cccs2)cc1 (configuration not stated) | -1% | ? | ? | 10% | i | ?
COc1ccc(CCNS(=O)(=O)CCNC(=O)c2ccc3c(c2)OCO3)cc1 | 4% | i | ? | -2% | i | -4%
COc1ccc(C(=O)CSc2nc3ncccc3[nH]2)cc1OC | 2% | i | ? | 2% | i | -25%
COCCNC(=O)C1(C)CCCN(Cc2sc(C)nc2C)C1 (configuration not stated) | 9% | i | 1% | 9% | i | -3%
CSc1ncc(C(=O)Nc2ccccc2Cl)c(C)n1 | 21% | i | -4% | 7% | i | 9%
COc1ccc(Cn2ccc3nc(C)c(C(=O)N4CCN(c5ccc(OC)cc5)CC4)cc3c2=O)cc1 | nt | i | 23µM* | nt | i | 23µM*
O=C(O)c1cccc2c1C(=O)c1ccc(N3CCCCC3)cc1S2(=O)=O | 3% | ? | -3% | 3% | i | -2%
COc1cc(C2Nc3ccccc3NC3=C2C(=O)CC(C)(C)C3)cc(OC)c1OC (configuration not stated) | -7% | i | -1% | -1% | i | -3%
